Reference: PubChem BioAssay (NCATS)
Several values for one entry are separate records, joined by “and”; a condition that tells them apart may be missing. Identical values can stand only once. A number with no mark means an inactive call. Results filed as inconclusive are left out. A call without a number means that no potency is given here. Activity calls are given as the source filed them. Unless noted, calls follow the shape of the dose curve; as a rule, active = well fitted curve in the direction sought with a large enough effect; inconclusive = small, poorly fitted or top-dose-only effect, or another doubt; inactive = no such curve, though single readings can be large; an effect the other way counts as inactive or inconclusive.

Key:
[1] = AP1 Signaling Pathway (AID 357; active = well fitted curve in either direction with a large enough effect, not every such curve was filed as active;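 also: ME-180 reporter cells stimulated with EGF at its EC50 level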); details: ME-180 AP-1-bla reporter, EGF-induced, beta-lactamase ratio, 5 h
Outline: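 A ratiometric CCF4 readout (405 nm excitation; 460 and 530 nm emission) quantified AP-1-driven beta-lactamase in ME-180 cells after 5 h with compound and EC50 EGF; AC50 values were derived for activators and inhibitors.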

[2] = biological target: Cytochrome P450 1A2 (Homo sapiens) (UniProt P05177); assay: p450-cyp1a2 (AID 410; calls by dose curve; also: potency is read from the fitted curve at half-maximal effect); details: recombinant CYP1A2, luciferin-ME demethylation, luminescence; series mostly up to 57 µM
Outline: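 Human CYP1A2 (20nM) demethylated Luciferin-ME at its Km (100uM) in 100mM KPO4. After 10 min compound preincubation, NADPH regeneration ran the reaction 60 min at room temperature. Luciferin was read by luminescence, normalized to 57 uM furafylline.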

[3] = Stat Signaling Pathway (AID 446; active = well fitted curve in either direction with a large enough effect, not every such curve was filed as active;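 also: ME-180 cervical cancer cells given 40 pM IL-6 alongside compound; SIE-controlled beta-lactamase reporter measured as 460/530 nm FRET emission ratio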); details: ME-180 (cervical carcinoma) SIE beta-lactamase reporter, IL-6 stimulated, 5 h
Outline: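 IL-6/STAT signaling read in ME-180 cells via an SIE beta-lactamase reporter. Stimulus was 40 pM IL-6 (its AC50) for 5 hrs, so both activation and inhibition register.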

[4] = biological target: Mitogen-activated protein kinase 10 (Mus musculus) (UniProt Q61831); assay: JNK3 AlphaScreen Assay (AID 530; active = well fitted curve in either direction with a large enough effect, not every such curve was filed as active;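 also: kinase came from lysate of stimulated human HepG2 cells; signal reports phosphorylation of biotinylated GST-cJun 1-79 at Ser73 with 10 µM ATP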); details: JNK3 lysate, c-Jun phosphorylation; series mostly up to 57.1 µM
Outline: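 Room-temperature AlphaScreen kinase assay; pre-activated HepG2 lysate as JNK3 source, biotin-GST-cJun(1-79) substrate, 10 uM ATP, compound 15 min preincubation.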

[5] = biological target: 3',5'-cyclic-AMP phosphodiesterase 4B (Homo sapiens) (UniProt Q07343); assay: qHTS Assay for Inhibitors of PDE-IV (AID 607; active = well fitted activation curve with a large enough effect in the main read-out, with a control signal flat, not every such curve was filed as active); details: HEK293 ACTOne CNG channel cells, membrane potential fluorescence; series mostly up to 22.9 µM
Outline: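 Live HEK293 cells with a modified cyclic nucleotide-gated (CNG) channel report intracellular cAMP via membrane-potential dye fluorescence (ex 535/em 590 nm). Endogenous PDE-IV was targeted. Compounds were tested at up to 22.9 uM final; RO 20-1724 100 uM served as control.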

[6] = biological target: Guanine nucleotide-binding protein G(i) subunit alpha-1 (Homo sapiens) (UniProt P63096); assay: qHTS Assay for Inhibitors of RGS12 GoLoco Motif Activity (Green Fluorophore) (AID 879); details: Galphai1/FITC-RGS12 GoLoco peptide, fluorescence polarization; series mostly up to 57.1 µM;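 also: negative values mean loss of peptide binding seen as reduced polarization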
Outline: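 Fluorescence polarization assay: 50 nM Gαi1 with 10 nM FITC-labeled RGS12 GoLoco peptide in 10 mM Tris pH 7.5, 150 mM NaCl, 0.1 mM GDP, 0.05% NP40, 10 min at room temperature with compound.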

[7] = biological target: Cytochrome P450 3A4 (Homo sapiens) (UniProt P08684); assay: qHTS Assay for Activators of Cytochrome P450 3A4 (AID 885); details: recombinant CYP3A4, Luciferin-PPXE luminescence, 60 min; series mostly up to 57.1 µM; also: nearly all actives have a fitted effect of over 65% in size
Outline: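 Quantitative HTS format: compounds preincubated with 20nM human CYP3A4 and Luciferin-PPXE substrate at KM, reaction started by NADPH regeneration, stopped after 60 min, luciferase luminescence read 20 min later.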

[8] = biological target: Pyruvate kinase PKM (Homo sapiens) (UniProt P14618); assay: qHTS Assay for Activators of Human Muscle Pyruvate Kinase (AID 954; active = well fitted curve in the direction sought with a large enough effect, not every such curve was filed as active); details: purified human muscle pyruvate kinase, luciferase-coupled luminescence, 1 h; series mostly up to 57.5 µM
Outline: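 Enzyme was run at intermediate activity so both inhibitors and activators could be detected. ATP formed from ADP and PEP by 0.1 nM human PKM2 during a 1 h room-temperature incubation was quantified by coupled luciferase luminescence.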

[9] = biological target: alpha-glucosidase (Oryza sativa, rice) (UniProt Q653V4); assay: Counterscreen for Glucocerebrosidase Inhibitors: qHTS Assay for Rice alpha-Glucosidase at pH 5.0 (AID 997); details: rice alpha-glucosidase enzyme activity; series mostly up to 76.9 µM
Outline: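 Rice alpha-glucosidase (4 nM final) with 400 uM 4-methylumbelliferyl-alpha-D-glucopyranoside in citrate buffer pH 5.0, 20 min at room temperature, stopped at pH 10; fluorescence 365/440 nm, compounds 0.7 nM–77 uM, AC50 from Hill fits.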

[10] = biological target: Ubiquitin carboxyl-terminal hydrolase 1 (Homo sapiens) (UniProt O94782); assay: Inhibitors of USP1/UAF1: Pilot qHTS (AID 504865); details: purified USP1/UAF1, Ub-rhodamine cleavage fluorescence; series mostly up to 114 µM;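 also: rhodamine fluorescence freed from ubiquitin-rhodamine substrate followed over time; top concentration of the series differs between compounds; nearly all actives have a fitted effect of over 35% in size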
Outline: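 1nM USP1/UAF1 + cpd, 15 min RT; start w/ Ub-Rho 150nM final; kinetic FL 480/540 nm, 6 reads q60 s. Buffer 50mM HEPES pH 7.8, 0.5mM EDTA, 1mM TCEP, 0.01% Tween-20, 0.1 mg/ml BSA.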

[11] = biological target: DNA dC->dU-editing enzyme APOBEC-3G (Homo sapiens) (UniProt Q9HC16); assay: qHTS for inhibitors of Vif-A3G interactions: Validation (AID 588379); details: Vif-A3G protein interaction assay; series mostly up to 46.1 µM
Outline: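 HeLa cells stably expressing Vif and A3G-eYFP, 700 cells/well, incubated overnight at 37 deg C, then exposed to compound overnight at 37 deg C. Inhibition of Vif-mediated degradation read as increased yellow fluorescence (Ex 488/Em 500-530) by laser-scanning cytometry.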

[12] = system: Zika virus NS2B-NS3 protease; assay: Primary screen GU AMC qHTS for Zika virus inhibitors (AID 1347154); details: Zika NS2B-NS3 unlinked protease, AMC fluorogenic substrate; series mostly up to 54.1 µM; also: nearly all actives have a fitted effect of over 70% in size
Outline: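 Fluorogenic AMC-substrate cleavage by noncovalent NS2B-NS3 protease complex (25 nM, pH 8.0 Tris buffer with Tween 20) followed for 15 minutes at room temperature (~20% conversion). Percent inhibition from ex340/em450 signal change, fitted by 4-parameter Hill equation.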

[13] = Primary qHTS for small molecule stabilizers of the endoplasmic reticulum resident proteome: Secreted ER Calcium Modulated Protein (SERCaMP) assay (AID 1508630); details: SH-SY5Y GLuc-SERCaMP (Gaussia luciferase released on ER calcium loss) secretion, thapsigargin, luminescence; series mostly up to 38.4 µM
Outline: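 GLuc-SERCaMP-expressing SH-SY5Y cells, pretreated 16 h with compound, are challenged with thapsigargin to empty ER calcium stores; after 4 h, coelenterazine is added directly to the medium and luminescence is imaged.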

[14] = NFAT Signaling Pathway (AID 444; active = well fitted curve in either direction with a large enough effect, not every such curve was filed as active;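 also: carbachol stimulus at about its EC50 of 1 µM final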); details: Jurkat NFAT-bla M1, carbachol, beta-lactamase ratio, 5 h; at 38 µM (top of the series)
Outline: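 Read-out: CCF4 FRET ratio (460 nm/530 nm) after 1 h RT dye loading, used for %activity and AC50 from titration series. Cells: Jurkat NFAT-β-lactamase/M1 line, treated with compound plus 1 uM carbachol for 5 h, 37 °C.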

[15] = biological target: Glucocorticoid receptor (Homo sapiens) (UniProt P04150); assay: GR-GFP Redistribution (AID 450;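 active = compounds whose dose series gives a full or clear partial fitted curve of increased nuclear translocation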; also: potency is read from the fitted curve at half-maximal effect); details: U2OS GR-GFP nuclear translocation, laser cytometry, 2 h
[16] = biological target: Glucocorticoid receptor (Homo sapiens) (UniProt P04150); assay: GR-EFC Redistribution (AID 451; calls by dose curve; also: potency is read from the fitted curve at half-maximal effect); details: CHO-K1 GR-EFC translocation, beta-gal luminescence, 2 h
Outline: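 Translocation of GR-ED fusion to nuclear EA restores b-gal, read by luminescence after 1 h room-temperature detection. Engineered CHO-K1 biosensor cells, 1,000/well, exposed 2 h at 37 C to titrations up to 46 uM final.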

[17] = biological target: Cytochrome P450 2C9 (Homo sapiens) (UniProt P11712); assay: qHTS Assay for Inhibitors and Substrates of Cytochrome P450 2C9 (AID 883); details: recombinant CYP2C9, luciferin-H luminescence, 60 min; series mostly up to 57.1 µM; also: nearly all actives have a fitted effect of over 60% in size; also: potency is read from the fitted curve at half-maximal effect
Outline: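 Turnover of Luciferin-H (100uM, KM) by 10nM human CYP2C9 was measured over 60 min at 37C with NADPH regeneration; inhibitors and some substrates reduce luminescence. Data normalized to sulphaphenazole 57uM.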

[18] = biological target: Cytochrome P450 2C19 (Homo sapiens) (UniProt P33261); assay: qHTS Assay for Inhibitors and Substrates of Cytochrome P450 2C19 (AID 899); details: recombinant CYP2C19, luciferin-H EGE luminescence; series mostly up to 57.1 µM; also: nearly all actives have a fitted effect of over 60% in size; also: potency is read from the fitted curve at half-maximal effect
Outline: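 Reactions contain 5nM enzyme, 10uM Luciferin-H EGE (KM) and 50mM KPO4; compound preincubates 10 min at 37C, NADPH regeneration starts turnover for 60 min. Luminescence after detection reagent gives activity.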

Sequence of DNA dC->dU-editing enzyme APOBEC-3G (Homo sapiens) (Q9HC16 whole entry, looked up): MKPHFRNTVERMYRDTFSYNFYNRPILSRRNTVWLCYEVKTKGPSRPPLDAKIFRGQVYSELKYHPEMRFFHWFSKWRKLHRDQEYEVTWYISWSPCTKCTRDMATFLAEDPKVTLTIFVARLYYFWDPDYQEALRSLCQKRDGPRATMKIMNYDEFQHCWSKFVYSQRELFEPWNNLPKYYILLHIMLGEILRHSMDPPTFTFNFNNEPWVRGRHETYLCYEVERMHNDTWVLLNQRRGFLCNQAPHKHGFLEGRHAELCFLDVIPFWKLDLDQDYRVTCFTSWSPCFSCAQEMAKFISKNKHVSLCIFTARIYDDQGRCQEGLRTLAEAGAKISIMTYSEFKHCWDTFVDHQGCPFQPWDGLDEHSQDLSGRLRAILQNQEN
Sequence of Cytochrome P450 2C9 (Homo sapiens) (P11712 whole entry, looked up): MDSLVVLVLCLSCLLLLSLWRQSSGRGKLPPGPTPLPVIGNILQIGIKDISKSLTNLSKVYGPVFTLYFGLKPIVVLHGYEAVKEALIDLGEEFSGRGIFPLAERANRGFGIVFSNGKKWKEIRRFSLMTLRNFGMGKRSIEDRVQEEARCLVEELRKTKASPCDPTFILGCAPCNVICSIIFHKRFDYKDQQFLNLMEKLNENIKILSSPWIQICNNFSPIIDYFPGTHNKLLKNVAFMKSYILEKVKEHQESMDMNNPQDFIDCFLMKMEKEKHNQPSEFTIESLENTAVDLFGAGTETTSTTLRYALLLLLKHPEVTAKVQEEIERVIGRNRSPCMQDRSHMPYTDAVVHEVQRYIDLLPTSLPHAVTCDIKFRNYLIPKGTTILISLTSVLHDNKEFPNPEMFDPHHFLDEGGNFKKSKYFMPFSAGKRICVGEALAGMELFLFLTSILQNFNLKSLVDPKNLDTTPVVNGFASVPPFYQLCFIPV
Sequence of Cytochrome P450 1A2 (Homo sapiens) (P05177 whole entry, looked up): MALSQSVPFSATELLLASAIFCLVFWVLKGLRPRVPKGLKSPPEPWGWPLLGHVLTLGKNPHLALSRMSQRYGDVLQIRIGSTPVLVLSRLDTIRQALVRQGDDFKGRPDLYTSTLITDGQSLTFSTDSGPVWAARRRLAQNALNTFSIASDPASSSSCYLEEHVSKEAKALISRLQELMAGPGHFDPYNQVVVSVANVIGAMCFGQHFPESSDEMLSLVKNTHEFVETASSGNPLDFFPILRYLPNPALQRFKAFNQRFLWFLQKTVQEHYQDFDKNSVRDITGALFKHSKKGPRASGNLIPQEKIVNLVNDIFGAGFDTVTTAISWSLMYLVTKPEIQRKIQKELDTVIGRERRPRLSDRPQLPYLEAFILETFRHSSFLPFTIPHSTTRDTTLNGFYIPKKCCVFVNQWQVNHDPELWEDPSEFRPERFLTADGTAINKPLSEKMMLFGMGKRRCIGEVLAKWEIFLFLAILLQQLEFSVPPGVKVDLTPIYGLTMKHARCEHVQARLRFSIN
Sequence of Glucocorticoid receptor (Homo sapiens) (P04150 whole entry, looked up, the tested form may be a part): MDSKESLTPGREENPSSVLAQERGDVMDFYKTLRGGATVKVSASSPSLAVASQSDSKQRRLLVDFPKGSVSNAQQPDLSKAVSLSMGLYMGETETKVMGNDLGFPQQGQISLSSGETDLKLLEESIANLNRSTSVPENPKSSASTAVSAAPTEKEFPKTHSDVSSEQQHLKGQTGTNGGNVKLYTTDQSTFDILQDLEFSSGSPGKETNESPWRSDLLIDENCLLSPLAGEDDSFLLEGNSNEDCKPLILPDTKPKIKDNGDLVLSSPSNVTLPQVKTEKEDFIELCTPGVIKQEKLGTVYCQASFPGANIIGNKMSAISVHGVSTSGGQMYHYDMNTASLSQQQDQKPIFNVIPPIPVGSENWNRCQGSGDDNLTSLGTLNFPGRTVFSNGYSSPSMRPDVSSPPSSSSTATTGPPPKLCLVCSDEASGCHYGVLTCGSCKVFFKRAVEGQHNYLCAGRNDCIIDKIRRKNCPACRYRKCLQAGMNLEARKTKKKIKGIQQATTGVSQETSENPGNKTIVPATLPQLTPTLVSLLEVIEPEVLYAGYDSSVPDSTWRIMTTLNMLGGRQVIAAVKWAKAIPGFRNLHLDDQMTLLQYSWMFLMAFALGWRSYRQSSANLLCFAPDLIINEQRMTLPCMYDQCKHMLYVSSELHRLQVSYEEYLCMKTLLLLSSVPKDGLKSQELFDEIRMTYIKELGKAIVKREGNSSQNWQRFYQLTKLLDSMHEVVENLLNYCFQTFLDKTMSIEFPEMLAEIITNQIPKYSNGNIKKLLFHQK
Sequence of Cytochrome P450 3A4 (Homo sapiens) (P08684 whole entry, looked up): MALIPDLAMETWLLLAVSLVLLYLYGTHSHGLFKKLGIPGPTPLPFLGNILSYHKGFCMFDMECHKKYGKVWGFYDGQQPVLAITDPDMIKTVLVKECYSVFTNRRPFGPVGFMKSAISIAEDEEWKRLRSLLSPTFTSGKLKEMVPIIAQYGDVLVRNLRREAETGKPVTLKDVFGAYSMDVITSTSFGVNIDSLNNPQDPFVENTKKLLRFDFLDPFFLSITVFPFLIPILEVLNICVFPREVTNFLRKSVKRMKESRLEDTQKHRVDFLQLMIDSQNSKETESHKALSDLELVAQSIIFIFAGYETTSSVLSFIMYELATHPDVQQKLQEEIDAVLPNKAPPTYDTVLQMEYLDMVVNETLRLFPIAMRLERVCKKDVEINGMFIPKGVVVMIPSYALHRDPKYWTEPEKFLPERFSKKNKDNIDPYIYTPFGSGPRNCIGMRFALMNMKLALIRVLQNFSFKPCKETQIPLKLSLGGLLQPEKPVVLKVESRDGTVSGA
Sequence of Guanine nucleotide-binding protein G(i) subunit alpha-1 (Homo sapiens) (P63096 whole entry, looked up): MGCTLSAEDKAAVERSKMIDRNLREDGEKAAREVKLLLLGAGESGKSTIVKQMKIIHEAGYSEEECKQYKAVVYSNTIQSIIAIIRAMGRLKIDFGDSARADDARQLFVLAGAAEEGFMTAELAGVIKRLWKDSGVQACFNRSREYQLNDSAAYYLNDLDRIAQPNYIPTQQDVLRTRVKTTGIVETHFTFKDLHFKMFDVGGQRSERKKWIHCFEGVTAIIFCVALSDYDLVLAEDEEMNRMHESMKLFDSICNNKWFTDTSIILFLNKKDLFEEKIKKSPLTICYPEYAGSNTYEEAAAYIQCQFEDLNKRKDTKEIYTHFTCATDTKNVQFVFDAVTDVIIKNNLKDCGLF
Sequence of Cytochrome P450 2C19 (Homo sapiens) (P33261 whole entry, looked up): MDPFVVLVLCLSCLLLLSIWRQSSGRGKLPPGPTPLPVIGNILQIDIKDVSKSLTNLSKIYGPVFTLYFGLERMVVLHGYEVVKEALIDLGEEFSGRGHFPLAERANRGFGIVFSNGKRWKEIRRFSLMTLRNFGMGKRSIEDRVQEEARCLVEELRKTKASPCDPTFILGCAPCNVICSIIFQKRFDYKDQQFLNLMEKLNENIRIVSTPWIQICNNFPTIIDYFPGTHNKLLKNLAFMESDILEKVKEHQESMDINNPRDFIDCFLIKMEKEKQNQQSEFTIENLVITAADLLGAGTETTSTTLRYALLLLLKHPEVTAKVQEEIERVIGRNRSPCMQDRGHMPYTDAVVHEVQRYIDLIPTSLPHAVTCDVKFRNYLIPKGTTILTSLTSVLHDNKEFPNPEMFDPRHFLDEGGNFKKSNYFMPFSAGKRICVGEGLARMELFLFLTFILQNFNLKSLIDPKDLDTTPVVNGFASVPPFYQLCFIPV
Sequence of Pyruvate kinase PKM (Homo sapiens) (P14618 whole entry, looked up): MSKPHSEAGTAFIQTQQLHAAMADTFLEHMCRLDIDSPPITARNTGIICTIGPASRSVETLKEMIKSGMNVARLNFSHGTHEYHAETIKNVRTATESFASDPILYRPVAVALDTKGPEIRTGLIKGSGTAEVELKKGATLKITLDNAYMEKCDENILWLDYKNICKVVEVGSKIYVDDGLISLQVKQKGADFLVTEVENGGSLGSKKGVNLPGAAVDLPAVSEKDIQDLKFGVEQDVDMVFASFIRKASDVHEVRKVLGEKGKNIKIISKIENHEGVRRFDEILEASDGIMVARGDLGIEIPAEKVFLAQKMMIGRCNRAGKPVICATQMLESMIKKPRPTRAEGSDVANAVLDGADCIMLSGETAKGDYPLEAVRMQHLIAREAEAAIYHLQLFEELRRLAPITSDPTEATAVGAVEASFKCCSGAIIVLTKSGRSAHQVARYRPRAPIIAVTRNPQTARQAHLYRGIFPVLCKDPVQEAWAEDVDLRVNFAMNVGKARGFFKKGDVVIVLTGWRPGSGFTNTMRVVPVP
Sequence of Ubiquitin carboxyl-terminal hydrolase 1 (Homo sapiens) (O94782 whole entry, looked up): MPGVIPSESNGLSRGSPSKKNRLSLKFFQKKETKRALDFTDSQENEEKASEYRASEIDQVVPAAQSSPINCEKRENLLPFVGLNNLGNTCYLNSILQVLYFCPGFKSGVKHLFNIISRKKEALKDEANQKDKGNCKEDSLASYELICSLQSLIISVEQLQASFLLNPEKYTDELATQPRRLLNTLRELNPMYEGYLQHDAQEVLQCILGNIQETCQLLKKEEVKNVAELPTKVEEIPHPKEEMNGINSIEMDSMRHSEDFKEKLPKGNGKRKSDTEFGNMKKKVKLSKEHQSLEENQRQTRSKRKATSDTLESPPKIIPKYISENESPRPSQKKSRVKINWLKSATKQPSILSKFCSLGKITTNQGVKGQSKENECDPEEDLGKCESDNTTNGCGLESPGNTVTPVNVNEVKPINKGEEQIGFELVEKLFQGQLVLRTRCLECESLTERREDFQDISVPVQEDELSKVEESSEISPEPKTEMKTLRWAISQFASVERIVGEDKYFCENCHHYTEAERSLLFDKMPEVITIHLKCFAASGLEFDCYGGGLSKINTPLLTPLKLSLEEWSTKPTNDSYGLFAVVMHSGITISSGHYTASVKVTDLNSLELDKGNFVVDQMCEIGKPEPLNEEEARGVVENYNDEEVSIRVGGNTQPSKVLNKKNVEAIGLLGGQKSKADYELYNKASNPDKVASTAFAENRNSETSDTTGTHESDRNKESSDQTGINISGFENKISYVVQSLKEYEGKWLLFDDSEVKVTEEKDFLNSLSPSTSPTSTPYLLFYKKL

SMILES	activity change, negative = inhibition ([1]; at 38 µM (top of the series)) [%]	Potency [2]	activity, negative = inhibition ([3]; at 17.2 µM (top of the series)) [%]	activity, negative = inhibition ([3]; at 38 µM (top of the series)) [%]	Potency [4]	Potency [5]	outcome [6]	Potency [7]	outcome [8]	outcome [9]	Potency [10]	Potency [11]	Potency [12]	Potency [13]	activity change, negative = inhibition [14] [%]	Potency [15] [µM]	Potency [16] [µM]	Potency [17]	Potency [18]	activity change, negative = inhibition ([1]; at 17.2 µM (top of the series)) [%]
CNCC[C@H](Oc1ccccc1OC)c1ccccc1	26.3	12.6 µM (active) and 10 µM (active) and 15.8 µM (active)	-0.439	4.82	inactive	inactive	inactive	inactive	inactive	inactive	inactive	inactive	inactive	inactive						
C=CCN1CCc2cc(O)c(O)cc2[C@H](c2ccccc2)C1	-3.34	inactive		-21	inactive	inactive	inactive		inactive	inactive		inactive	inactive	inactive	-18.1	> 46	> 46			
CC[C@H](C)C(=O)O[C@H]1CCC=C2C=C[C@H](C)[C@H](CC[C@@H]3C[C@H](O)CC(=O)O3)[C@H]21					inactive		inactive	inactive	inactive	inactive		inactive	inactive	inactive		> 46	> 46			
CCCCOc1cc(C[C@@H]2CNC(=O)N2)ccc1OC	-11.4			24.5	inactive		inactive	inactive	inactive	inactive		inactive	inactive	inactive	-19.1	> 46	> 46	inactive	inactive	
CCC(C)(C)C(=O)O[C@@H]1C[C@@H](C)C=C2C=C[C@H](C)[C@H](CC[C@@H]3C[C@@H](O)CC(=O)O3)[C@H]21					inactive							inactive	inactive	inactive		> 46	> 46			
CCN(Cc1ccncc1)C(=O)[C@@H](CO)c1ccccc1		15.8 µM (active) and 10 µM (active)	-6.07	-7.02	inactive		inactive	inactive	inactive	inactive	inactive	inactive	inactive	inactive						5.81
CCOC(=O)C1=C(C)NC(C)=C(C(=O)OC)[C@H]1c1cccc([N+](=O)[O-])c1	-24.5	15.8 µM (active)		17.9			inactive		inactive	inactive		inactive	inactive	inactive	-17			1.58 µM (active) and 158 nM (active)	1.26 µM (active) and 251 nM (active)	
